Results taken from PubChem BioAssay.
For part of these data: Results with a measured potency or affinity are listed apart. Activity calls are given as the source filed them.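 The calls were made as follows, unless noted: active = primary screen active and over 50% activation in each of two duplicate runs; inactive = the rest.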

Tests used:
[1] = tested on: TRPC4 beta (transient receptor potential cation channel C4), mouse; experiment: TRPC4 cation channel opening, retest – cell-based, Fluo4 calcium, HEK293 TRPC4beta/mu-opioid, duplicates, 10 µM, confirmation (AID 2426;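 active = fluorescence ratio normalized to control raised more than 50% in primary screen plus both repeat runs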); settings: Fluo4 calcium fluorescence, at 10 µM; stronger effect = higher value
[2] = tested on: transient receptor potential cation channel C4 beta (TRPC4), mouse; experiment: TRPC4 cation channel opening, second retest – cell-based, second round, Fluo4, HEK293 TRPC4beta/mu-opioid, 1 µM, confirmation (AID 2461); settings: Fluo4 calcium fluorescence, at 1 µM; stronger effect = higher value
[3] = tested on: TRPC4 (transient receptor potential cation channel C4 beta), mouse; experiment: potentiation of DAMGO EC20 TRPC4 response – cell-based, second round, Fluo-4, HEK293 TRPC4beta/mu-opioid, 1 µM, confirmation (AID 2554;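 active = primary screen hit whose fluorescence ratio, in both repeats, exceeds the weak agonist control mean by 3 SD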); settings: DAMGO EC20, Fluo-4 calcium flux, at 1 µM; stronger effect = higher value
[4] = tested on: TRPC4 beta (transient receptor potential cation channel C4), mouse; experiment: potentiation of DAMGO EC20 TRPC4 response – cell-based, Fluo-4, HEK293 TRPC4beta/mu-opioid, confirmation (AID 2555;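 active = primary screen hit whose calcium fluorescence ratio, in both repeats, exceeds the weak agonist control mean by 3 SD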); settings: DAMGO EC20, Fluo-4 calcium flux, at 10 µM; stronger effect = higher value
[5] = target: Short transient receptor potential channel 4 (Mus musculus) (UniProt Q9QUQ5); experiment: blockers of DAMGO-evoked TRPC4 calcium flux – cell-based, Fluo4, HEK293 TRPC4beta/mu-opioid, confirmation (AID 2636;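 active = calcium signal cut by more than 3 SD below the full-agonist control yet still positive, in both repeats and the earlier primary screen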); settings: at 10 µM; stronger effect = higher value
Chain of Short transient receptor potential channel 4 (Mus musculus) (Q9QUQ5 whole entry, looked up): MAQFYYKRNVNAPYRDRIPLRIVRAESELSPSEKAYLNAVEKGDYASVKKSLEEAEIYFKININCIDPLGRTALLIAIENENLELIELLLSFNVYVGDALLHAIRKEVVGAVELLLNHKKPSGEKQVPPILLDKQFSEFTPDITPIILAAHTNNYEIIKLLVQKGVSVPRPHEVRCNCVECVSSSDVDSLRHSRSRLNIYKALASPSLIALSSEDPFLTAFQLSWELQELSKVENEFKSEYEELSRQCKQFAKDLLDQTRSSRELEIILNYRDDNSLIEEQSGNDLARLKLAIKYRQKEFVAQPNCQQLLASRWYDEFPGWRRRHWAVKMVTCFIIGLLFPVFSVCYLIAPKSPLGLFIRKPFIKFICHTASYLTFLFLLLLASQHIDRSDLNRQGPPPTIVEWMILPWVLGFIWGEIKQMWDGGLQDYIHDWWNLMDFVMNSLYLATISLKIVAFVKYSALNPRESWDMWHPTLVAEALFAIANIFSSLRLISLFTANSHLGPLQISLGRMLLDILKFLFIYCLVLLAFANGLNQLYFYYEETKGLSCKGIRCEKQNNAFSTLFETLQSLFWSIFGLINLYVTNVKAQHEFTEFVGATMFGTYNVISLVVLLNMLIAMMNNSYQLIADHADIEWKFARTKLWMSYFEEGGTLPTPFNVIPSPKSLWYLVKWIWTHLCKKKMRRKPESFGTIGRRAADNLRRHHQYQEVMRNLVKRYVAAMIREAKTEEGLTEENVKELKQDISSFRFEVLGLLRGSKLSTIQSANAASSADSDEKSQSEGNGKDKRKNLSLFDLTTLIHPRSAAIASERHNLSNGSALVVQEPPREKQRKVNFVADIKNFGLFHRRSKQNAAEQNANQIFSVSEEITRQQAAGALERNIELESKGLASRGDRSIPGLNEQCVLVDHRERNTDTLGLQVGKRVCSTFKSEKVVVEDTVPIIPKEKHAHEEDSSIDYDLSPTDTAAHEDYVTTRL

[6] = target: Short transient receptor potential channel 4 (Mus musculus) (UniProt Q9QUQ5); experiment: blockers of DAMGO-evoked TRPC4 calcium flux – cell-based, second round, Fluo4, HEK293 TRPC4beta/mu-opioid, 1 µM, confirmation (AID 2637;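 active = calcium signal ratio cut to more than 3 SD under the fully stimulated control mean yet still positive, in both repeats and the primary screen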); settings: at 1 µM; stronger effect = higher value
[7] = target: Short transient receptor potential channel 4 (Mus musculus) (UniProt Q9QUQ5); experiment: calcium entry via TRPC4 opening agents – cell-based, HEK293 TRPC4/mu-opioid, Fluo-4 calcium, dose response (AID 434937;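 active = primary screen activator hit with a dose response curve and TRPC4 channel activation at any tested dose; inactive = no activation, no dose response, or not a primary hit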)
[8] = target: Short transient receptor potential channel 4 (Mus musculus) (UniProt Q9QUQ5); experiment: potentiation of DAMGO-evoked TRPC4 calcium signal – cell-based, HEK293 TRPC4/mu-opioid, Fluo-4 calcium, EC20 DAMGO, dose response (AID 434941;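 active = earlier screen potentiator hit that boosts the TRPC4 ion channel at some dose, with a dose response; inactive = no potentiation, no dose response, or not a prior hit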;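 also: calcium entry triggered by an EC20 dose of DAMGO at the co-expressed mu-opioid receptor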)
[9] = target: Short transient receptor potential channel 4 (Mus musculus) (UniProt Q9QUQ5); experiment: block of DAMGO-driven TRPC4 calcium entry – cell-based, HEK293 TRPC4/mu-opioid, Fluo-4 calcium, dose response (AID 434942;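 active = primary screen inhibitor hit that blocks the TRPC4 channel at some tested dose, yielding a dose curve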)
[10] = target: Short transient receptor potential channel 6 (Mus musculus) (UniProt Q61143); experiment: TRPC6 blockade by TRPC4 inhibitor hits – cell-based, HEK293, membrane potential dye, duplicate, selectivity assay for TRPC4 inhibitor project, confirmation (AID 434948;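 active = active in primary screen and both duplicates, each dropping signal beyond three positive-control SD with fluorescence still positive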); settings: HEK293 TRPC6, membrane potential dye fluorescence, at 10 µM, stimulated with maximal-effect acetylcholine; stronger effect = higher value
Chain of Short transient receptor potential channel 6 (Mus musculus) (Q61143 whole entry, looked up): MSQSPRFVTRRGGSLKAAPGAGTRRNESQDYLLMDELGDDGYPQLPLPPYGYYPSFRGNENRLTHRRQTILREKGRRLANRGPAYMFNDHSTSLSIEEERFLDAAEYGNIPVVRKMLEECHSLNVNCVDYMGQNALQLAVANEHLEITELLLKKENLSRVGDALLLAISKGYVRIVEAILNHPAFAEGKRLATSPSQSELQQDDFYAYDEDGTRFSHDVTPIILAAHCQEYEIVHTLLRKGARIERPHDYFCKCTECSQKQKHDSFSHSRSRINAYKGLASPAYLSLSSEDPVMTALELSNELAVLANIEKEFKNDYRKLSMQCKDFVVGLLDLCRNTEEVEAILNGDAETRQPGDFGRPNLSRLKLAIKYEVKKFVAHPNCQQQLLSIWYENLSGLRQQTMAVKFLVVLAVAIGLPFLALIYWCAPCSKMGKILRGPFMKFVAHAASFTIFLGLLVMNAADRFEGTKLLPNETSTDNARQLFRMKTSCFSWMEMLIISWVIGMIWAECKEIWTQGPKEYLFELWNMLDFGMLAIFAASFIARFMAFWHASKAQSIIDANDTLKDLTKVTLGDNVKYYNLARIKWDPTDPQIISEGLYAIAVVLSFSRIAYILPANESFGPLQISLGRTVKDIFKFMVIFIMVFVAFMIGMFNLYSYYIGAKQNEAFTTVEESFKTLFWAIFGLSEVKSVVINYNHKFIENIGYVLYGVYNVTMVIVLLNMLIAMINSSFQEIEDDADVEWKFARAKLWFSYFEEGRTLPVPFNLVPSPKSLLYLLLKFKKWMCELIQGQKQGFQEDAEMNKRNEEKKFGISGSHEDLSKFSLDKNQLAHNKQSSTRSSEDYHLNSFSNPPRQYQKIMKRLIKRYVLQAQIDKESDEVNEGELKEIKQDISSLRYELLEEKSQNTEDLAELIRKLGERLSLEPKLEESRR

[11] = target: Short transient receptor potential channel 6 (Mus musculus) (UniProt Q61143); experiment: TRPC6 opening by TRPC4 activator hits – cell-based, HEK293, membrane potential dye, duplicate, selectivity assay for TRPC4 activator project, confirmation (AID 434950;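 active = membrane potential signal rise above negative control mean plus 3 SD in both duplicates, also active in the earlier TRPC4 screen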); settings: HEK293 TRPC6, membrane potential fluorescence, at 10 µM; activation: stronger effect = higher value; outcome: activation
[12] = target: Short transient receptor potential channel 6 (Mus musculus) (UniProt Q61143); experiment: positive modulators of mouse TRPC6 channel – HEK293 cells, membrane potential dye, duplicate, selectivity assay for TRPC4 potentiator project, confirmation (AID 434952;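 active = compound raising the membrane signal above positive-control mean plus 3 SD in both repeats, and a primary screen hit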); settings: HEK293 TRPC6, membrane potential dye fluorescence, at 10 µM, maximal acetylcholine added after compound; stronger effect = higher value
[13] = target: Short transient receptor potential channel 4 (Mus musculus) (UniProt Q9QUQ5); experiment: calcium flux activators in TRPC4/5HT1a cells, counter-screen for TRPC4 activator project, cell-based, second counter screen, HEK293 TRPC4/5HT1a, Fluo-4 (AID 434977;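 active = calcium signal rise above buffer-control mean plus 5 SD in both duplicates, and also a hit in the primary screen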); settings: Fluo-4 calcium flux, at 10 µM; stronger effect = higher value
[14] = serotonin-gated TRPC4 signal block – cell-based, second counter screen, HEK293 TRPC4/5HT1a, Fluo-4, counter-screen for TRPC4 inhibitor project, confirmation (AID 434978;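 active = primary screen active whose calcium signal fell more than 3 SD beyond the full-serotonin control mean in both duplicate plates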;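 as to outcome: serotonin given first at submaximal then at maximal dose after compound preincubation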); settings: Fluo-4 calcium flux, at 10 µM, serotonin added to trigger calcium flux; stronger effect = higher value
[15] = tested on: TRPC4 (mouse), co-expressed with 5HT1a in HEK293; experiment: enhancement of serotonin-evoked TRPC4 response – cell-based, second counter screen, HEK293 TRPC4/5HT1a, Fluo-4, counter-screen for TRPC4 potentiator project, confirmation (AID 434979;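 active = signal rise over 3 SD above mean of control wells given weak agonist, in both repeats and first screen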); settings: Fluo-4 calcium flux, at 10 µM, serotonin added at its EC20 dose; stronger effect = higher value
[16] = nonspecific calcium rise without TRPC4 – cell-based, HEK293 mu-opioid receptor line, counter-screen for TRPC4 activator project, confirmation (AID 449723;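 active = hit in primary screen, with calcium signal over 5 SD above buffer well mean in both duplicates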;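 also: counter screen cells carry the mu-opioid receptor alone and lack TRPC4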); settings: HEK293 mu-opioid cells, Fluo-4 calcium fluorescence, at 10 µM; stronger effect = higher value
[17] = nonspecific potentiation of DAMGO calcium response – cell-based, HEK293 mu-opioid receptor line, counter-screen for TRPC4 allosteric potentiator project, confirmation (AID 449724;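 active = calcium signal rise more than 3 SD above the low-dose agonist control mean, in both duplicate plates and the primary screen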); settings: HEK293 mu-opioid receptor cells, Fluo-4 calcium flux, at 10 µM, compound added before EC20 DAMGO stimulus; stronger effect = higher value

Cc1ccccc1OCCNc1cc(N2CCNCC2)ccc1[N+](=O)[O-]
outcome [1]: inactive | outcome [2]: inactive | outcome [3]: inactive | outcome [4]: inactive | outcome [5]: inactive | outcome [6]: inactive | outcome [7]: inactive | outcome [8]: inactive | outcome [9]: inactive | outcome [10]: inactive | outcome [11]: inactive | outcome [12]: inactive | outcome [13]: inactive | outcome [14]: inactive | outcome [15]: inactive | outcome [16]: inactive | outcome [17]: inactive

CCOC(=O)C1=C(NC(=S)NC(=O)c2ccccc2)c2ccccc2CC1(C)C
outcome [1]: inactive | outcome [2]: inactive | outcome [3]: inactive | potentiation [4]: 12% (active) | outcome [5]: inactive | outcome [6]: inactive | outcome [7]: inactive | outcome [8]: inactive | outcome [9]: inactive | outcome [10]: inactive | outcome [11]: inactive | outcome [12]: inactive | outcome [13]: inactive | outcome [14]: inactive | potentiation [15]: 27.1% (active) | outcome [16]: inactive | outcome [17]: inactive

CC(C)Oc1cc(N)c(Cl)cc1Cl
outcome [1]: inactive | outcome [2]: inactive | outcome [3]: inactive | outcome [4]: inactive | outcome [5]: inactive | outcome [6]: inactive | outcome [7]: inactive | outcome [8]: inactive | outcome [9]: inactive | outcome [10]: inactive | outcome [11]: inactive | outcome [12]: inactive | outcome [13]: inactive | outcome [14]: inactive | outcome [15]: inactive | outcome [16]: inactive | outcome [17]: inactive

CCN(CC)CCSc1nnc2c3ccccc3n(Cc3ccccc3)c2n1
outcome [1]: inactive | outcome [2]: inactive | outcome [3]: inactive | outcome [4]: inactive | outcome [5]: inactive | outcome [6]: inactive | outcome [7]: inactive | outcome [8]: inactive | outcome [9]: inactive | outcome [10]: inactive | outcome [11]: inactive | outcome [12]: inactive | outcome [13]: inactive | outcome [14]: inactive | outcome [15]: inactive | outcome [16]: inactive | outcome [17]: inactive

O=C(O)CCC(=O)N1CCN(c2nc3ccccc3s2)CC1
outcome [1]: inactive | outcome [2]: inactive | outcome [3]: inactive | potentiation [4]: 11% (active) | outcome [5]: inactive | outcome [6]: inactive | outcome [7]: inactive | outcome [8]: inactive | outcome [9]: inactive | outcome [10]: inactive | outcome [11]: inactive | outcome [12]: inactive | outcome [13]: inactive | outcome [14]: inactive | potentiation [15]: 21.2% (active) | outcome [16]: inactive | outcome [17]: inactive

O=C(Nc1nnc2n1CCS2)c1ccc(Br)o1
outcome [1]: inactive | outcome [2]: inactive | outcome [3]: inactive | potentiation [4]: 80% (active) | outcome [5]: inactive | outcome [6]: inactive | outcome [7]: inactive | outcome [8]: inactive | outcome [9]: inactive | outcome [10]: inactive | outcome [11]: inactive | outcome [12]: inactive | outcome [13]: inactive | outcome [14]: inactive | potentiation [15]: 56.3% (active) | outcome [16]: inactive | outcome [17]: inactive

CCOc1cc(S(=O)(=O)N2CCN(C(=O)c3ccco3)CC2)ccc1F
outcome [1]: inactive | outcome [2]: inactive | outcome [3]: inactive | potentiation [4]: 12% (active) | outcome [5]: inactive | outcome [6]: inactive | outcome [7]: inactive | outcome [8]: inactive | outcome [9]: inactive | outcome [10]: inactive | outcome [11]: inactive | outcome [12]: inactive | outcome [13]: inactive | outcome [14]: inactive | potentiation [15]: 32% (active) | outcome [16]: inactive | outcome [17]: inactive

O=C(Nc1cccc(C(F)(F)F)c1)c1cccc(NS(=O)(=O)c2ccc(O)c(C(=O)O)c2)c1
outcome [1]: inactive | outcome [2]: inactive | outcome [3]: inactive | outcome [4]: inactive | outcome [5]: inactive | outcome [6]: inactive | outcome [7]: inactive | outcome [8]: inactive | outcome [9]: inactive | outcome [10]: inactive | outcome [11]: inactive | outcome [12]: inactive | outcome [13]: inactive | outcome [14]: inactive | outcome [15]: inactive | outcome [16]: inactive | outcome [17]: inactive

Clc1ccc(OCCCc2nc(-c3ccncc3)no2)c(Cl)c1
outcome [1]: inactive | outcome [2]: inactive | outcome [3]: inactive | outcome [4]: inactive | inhibition [5]: 91% (active) | outcome [6]: inactive | outcome [7]: inactive | outcome [8]: inactive | outcome [9]: inactive | outcome [10]: inactive | outcome [11]: inactive | outcome [12]: inactive | outcome [13]: inactive | inhibition [14]: 30.7% (active) | outcome [15]: inactive | outcome [16]: inactive | outcome [17]: inactive

CCc1c(C)nc2c(-c3ccccc3)c(C)nn2c1Nc1ccc(NC(C)=O)cc1
outcome [1]: inactive | outcome [2]: inactive | outcome [3]: inactive | potentiation [4]: 14% (active) | outcome [5]: inactive | outcome [6]: inactive | outcome [7]: inactive | outcome [8]: inactive | outcome [9]: inactive | outcome [10]: inactive | outcome [11]: inactive | outcome [12]: inactive | outcome [13]: inactive | outcome [14]: inactive | potentiation [15]: 74% (active) | outcome [16]: inactive | outcome [17]: inactive

Clc1cccc2c3c([nH]c12)CCNC3
outcome [1]: inactive | outcome [2]: inactive | outcome [3]: inactive | potentiation [4]: 38% (active) | outcome [5]: inactive | outcome [6]: inactive | outcome [7]: inactive | outcome [8]: inactive | outcome [9]: inactive | outcome [10]: inactive | outcome [11]: inactive | outcome [12]: inactive | outcome [13]: inactive | outcome [14]: inactive | potentiation [15]: 40.3% (active) | outcome [16]: inactive | outcome [17]: inactive

CN(C)CCCCOc1cccc(Br)c1
outcome [1]: inactive | outcome [2]: inactive | outcome [3]: inactive | outcome [4]: inactive | outcome [5]: inactive | outcome [6]: inactive | outcome [7]: inactive | outcome [8]: inactive | outcome [9]: inactive | outcome [10]: inactive | outcome [11]: inactive | outcome [12]: inactive | outcome [13]: inactive | outcome [14]: inactive | potentiation [15]: 20% (active) | outcome [16]: inactive | outcome [17]: inactive

COc1ccc(CCNC(=O)Cn2cnc3c(cnn3C(C)(C)C)c2=O)cc1OC
outcome [1]: inactive | outcome [2]: inactive | outcome [3]: inactive | outcome [4]: inactive | outcome [5]: inactive | outcome [6]: inactive | outcome [7]: inactive | outcome [8]: inactive | outcome [9]: inactive | outcome [10]: inactive | outcome [11]: inactive | outcome [12]: inactive | outcome [13]: inactive | outcome [14]: inactive | potentiation [15]: 7.92% (active) | outcome [16]: inactive | outcome [17]: inactive

CCN(CC)CCCN(C(=O)c1cccs1)c1nc(-c2ccc(OC)cc2)cs1
outcome [1]: inactive | outcome [2]: inactive | outcome [3]: inactive | outcome [4]: inactive | outcome [5]: inactive | outcome [6]: inactive | outcome [7]: inactive | outcome [8]: inactive | outcome [9]: inactive | outcome [10]: inactive | outcome [11]: inactive | outcome [12]: inactive | outcome [13]: inactive | outcome [14]: inactive | outcome [15]: inactive | outcome [16]: inactive | outcome [17]: inactive

CCN1CCN(c2ccc(S(=O)(=O)N3CCCCC3)cc2NC(=O)c2cccc(C(F)(F)F)c2)CC1
outcome [1]: inactive | outcome [2]: inactive | outcome [3]: inactive | potentiation [4]: 21% (active) | outcome [5]: inactive | outcome [6]: inactive | outcome [7]: inactive | outcome [8]: inactive | outcome [9]: inactive | outcome [10]: inactive | outcome [11]: inactive | outcome [12]: inactive | outcome [13]: inactive | outcome [14]: inactive | potentiation [15]: 21.1% (active) | outcome [16]: inactive | outcome [17]: inactive
